Only some compounds are listed: those with a hit (about 0.87% of all), similar ones and a draw of the others.
BLM helicase inh: inhibitors of human Bloom syndrome helicase BLM. Potency, µM (top dose mostly 56.1 µM), usual class: inhibitors. recombinant BLM DNA unwinding, fluorescence dequenching. AID 2528. hit rate 0.2% among 350,000. P54132; also: nearly all actives have a fitted effect of over 35% in size
WRN inhibitor: inhibitors of human WRN helicase. WRN helicase unwinding, fluorescent forked duplex, kinetic. Potency, µM (highest dose often 114 µM), usual class: inhibitors. hit rate 0.46% among 360,000. AID 651768; also: nearly all actives have a fitted effect of over 55% in size
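Primary qHTS, 1536-well format. 20 nM WRN + compound, 15 min RT; start with 100 nM forked fluorophore/quencher duplex, 2 mM ATP (final); kinetic read ex 525/em 598 nm.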
FEN1 inh-1: blocks human flap endonuclease 1; P39748; Recombinant FEN1 flap cleavage, fluorescence, 15 min; Potency, µM (top dose mostly 114 µM), actives largely listed as inhibitors; hit rate 0.35% among 390,000; also: nearly all actives have a fitted effect of over 65% in size
Target sequence (P39748 whole entry, looked up): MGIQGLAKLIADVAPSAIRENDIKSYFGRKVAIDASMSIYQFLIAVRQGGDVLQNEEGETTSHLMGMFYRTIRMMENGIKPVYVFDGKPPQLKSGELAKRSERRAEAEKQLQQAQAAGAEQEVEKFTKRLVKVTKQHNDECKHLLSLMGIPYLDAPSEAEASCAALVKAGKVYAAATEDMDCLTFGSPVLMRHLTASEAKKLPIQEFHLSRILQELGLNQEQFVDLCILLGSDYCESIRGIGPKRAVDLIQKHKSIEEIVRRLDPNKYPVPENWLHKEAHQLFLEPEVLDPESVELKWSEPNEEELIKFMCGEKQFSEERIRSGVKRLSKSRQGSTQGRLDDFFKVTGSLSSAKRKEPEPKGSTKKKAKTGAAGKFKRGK
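FEN1 at 10 nM, compound pretreatment for 15 min (room temperature), 50 nM final substrate to initiate; endpoint reads at 0 and 15 min; DMSO-only plates used as vehicle background.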
RECQ1 helicase: blocks DNA unwinding by human RECQ1. Potency, µM (series often up to 57.3 µM), most hits filed as inhibitors. hit rate 0.54% among 240,000. AID 2549. RECQ1 DNA unwinding, red fluorescence kinetic read; also: nearly all actives have a fitted effect of over 30% in size
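50 nM RECQ1T1 preincubated 15 min with compound in Tris pH 8.0 buffer with MgCl2, DTT, Tween-20 and 2.5 ug/ml poly(dI-dC); started with 200 nM TAMRA/BHQ-2 forked duplex and 2 mM ATP. Unwinding read as fluorescence (525/598 nm), two reads 2 h apart.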
APE1 inh: inhibitors of human APE1 endonuclease; P27695; recombinant APE1, TAMRA/BHQ-2 abasic DNA cleavage fluorescence; Potency, µM (highest dose often 65.8 µM), actives largely listed as inhibitors; hit rate 0.35% among 350,000; AID 2517; also: nearly all actives have a fitted effect of over 55% in size
Target sequence (P27695 whole entry, looked up): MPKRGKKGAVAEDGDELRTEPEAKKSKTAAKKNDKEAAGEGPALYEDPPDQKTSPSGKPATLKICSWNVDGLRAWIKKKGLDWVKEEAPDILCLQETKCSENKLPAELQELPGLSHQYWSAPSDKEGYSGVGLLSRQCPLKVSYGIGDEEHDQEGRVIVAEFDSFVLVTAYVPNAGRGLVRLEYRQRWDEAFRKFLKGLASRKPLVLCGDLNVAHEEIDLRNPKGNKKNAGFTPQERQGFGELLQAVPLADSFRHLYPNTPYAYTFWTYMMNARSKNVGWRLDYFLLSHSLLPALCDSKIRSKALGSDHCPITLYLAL
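Quantitative HTS: incision of a TAMRA/BHQ-2 double-stranded substrate bearing a tetrahydrofuran abasic site by 0.75 nM APE1 raises fluorescence. Substrate 50 nM final, added after 15 min compound preincubation at room temperature; progress as third-minus-first kinetic read difference.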
FEN1 inh-2: confirmation of human FEN1 inhibitors; shares compounds with FEN1 inh-1; FEN1 flap cleavage, TAMRA/BHQ2 fluorogenic DNA substrate; Potency, µM, actives largely listed as inhibitors; hit rate 79% among 880; AID 720498; also: nearly all actives have a fitted effect of over 60% in size
A number is an active result; [ ] = remark or other dose. Calls follow the shape of the dose curve; as a rule, active = well fitted curve in the direction sought with a large enough effect; inconclusive = small, poorly fitted or top-dose-only effect, or another doubt; inactive = no such curve, though single readings can be large; an effect the other way counts as inactive or inconclusive.

Cc1ccc2ccccc2[n+]1CCCS(=O)(=O)[O-] was read as BLM helicase inh inactive, WRN inhibitor inactive, FEN1 inh-1 inactive, RECQ1 helicase inactive and APE1 inh inactive.
`Cc1cc(=O)c2c(C)ccc(C)c2[nH]1` gave BLM helicase inh inactive, WRN inhibitor inactive, FEN1 inh-1 inactive, RECQ1 helicase inactive and APE1 inh inactive.
COc1ccc(-c2cc(=O)c3c(O)cc(OC4OC(COC5OC(C)C(O)C(O)C5O)C(O)C(O)C4O)cc3o2)cc1O (centres undefined) was read as WRN inhibitor inactive[11.6 µM], FEN1 inh-1 50.1µM, APE1 inh inactive and FEN1 inh-2 inconclusive.
CC(=O)Nc1ccc(S(=O)(=O)Nc2cccc(-n3cnnn3)c2)cc1 was read as BLM helicase inh inactive, WRN inhibitor inactive, FEN1 inh-1 inactive and APE1 inh inactive.
Screening Cc1ccc(S(=O)(=O)N2CC=C(c3ccc(F)cc3)CC2)cc1 returned BLM helicase inh inactive, WRN inhibitor inactive, FEN1 inh-1 inactive, RECQ1 helicase inactive and APE1 inh inactive.
For CC(=O)Nc1sc2c(c1-c1nc3ccccc3s1)CCCNC2 the results were FEN1 inh-2 34.
`COc1ccc(C(=O)c2cn(CC(=O)Nc3cc(OC)cc(OC)c3)c3ccc(OC)cc3c2=O)cc1` gave BLM helicase inh inactive, FEN1 inh-1 inconclusive, APE1 inh inactive and FEN1 inh-2 inconclusive.
For CCN(Cc1ccc2c(c1)OCO2)C(=O)/C=C/c1cccc(Br)c1 the results were BLM helicase inh inactive, WRN inhibitor inactive, FEN1 inh-1 inactive and APE1 inh inactive.
For O=S(=O)(O)c1cc(Cl)cc(N=Nc2ccc(O)cc2O)c1O the results were WRN inhibitor 50µM, FEN1 inh-1 56µM and FEN1 inh-2 85.
CCOc1ccc(OC(=O)c2sc3ncn(Cc4cccc(F)c4)c(=O)c3c2C)cc1 was read as BLM helicase inh inactive and FEN1 inh-1 inactive.
`O=C1/C(=C\c2cccc(O)c2)SC(=S)N1Cc1ccccc1` gave BLM helicase inh inactive, WRN inhibitor inactive, FEN1 inh-1 inactive and APE1 inh inactive.
Screening COc1cccc(-c2cc(=O)c3ccccc3o2)c1N returned BLM helicase inh inactive, RECQ1 helicase inactive and APE1 inh inconclusive.
For c1ccc2nc3c(nc2c1)c1ccccc1n3CCN1CCOCC1 the results were BLM helicase inh inactive, WRN inhibitor inactive, FEN1 inh-1 inconclusive, RECQ1 helicase inactive, APE1 inh inactive and FEN1 inh-2 inconclusive.
For O=C(CSc1nnc(-c2ccco2)o1)c1ccc[nH]1 the results were BLM helicase inh inconclusive, WRN inhibitor inactive, FEN1 inh-1 inactive, RECQ1 helicase inactive, APE1 inh inactive and FEN1 inh-2 inconclusive.
For CC(=O)Nc1sc2c(c1-c1cc3ccccc3o1)CCNC2 the results were FEN1 inh-2 34.
Screening O=C(Cc1ccccc1Cl)Nc1ccc(S(=O)(=O)Nc2nccs2)cc1 returned BLM helicase inh inactive, WRN inhibitor inactive, FEN1 inh-1 inactive and APE1 inh inactive.
Screening CCC(/C=C1\Sc2ccc(OC)cc2N1CC)=C\c1sc2ccc(OC)cc2[n+]1CCCS(=O)(=O)[O-] returned BLM helicase inh inactive, WRN inhibitor inactive, FEN1 inh-1 inconclusive, RECQ1 helicase inactive and APE1 inh inconclusive.
Cc1c(Cl)cnn1CC(=O)NC1C(=O)N2C(C(=O)O)=C(CSc3nnnn3C)CSC12 (centres undefined) was read as BLM helicase inh inactive, WRN inhibitor inactive[11.6 µM], FEN1 inh-1 inactive, RECQ1 helicase inactive and APE1 inh inconclusive.
`Cc1ccsc1/C=N/NC(=O)C(N)=O` gave BLM helicase inh inactive, WRN inhibitor inactive, FEN1 inh-1 15.8µM, RECQ1 helicase inactive, APE1 inh inactive and FEN1 inh-2 inconclusive.
COc1ccccc1CNC(=O)CCCn1c(=O)c2ccccc2n(Cc2ccc(C)cc2)c1=O was read as BLM helicase inh inactive and FEN1 inh-1 inactive.
For CC(C)(C)/C(O)=C/c1nc2cc(Cl)ccc2oc1=O the results were BLM helicase inh inactive, WRN inhibitor inactive, FEN1 inh-1 28µM, RECQ1 helicase inactive, APE1 inh inactive and FEN1 inh-2 12.
For CCN(CCCNc1cc2c(c(N)c1S(=O)(=O)O)C(=O)c1ccccc1C2=O)c1ccccc1 the results were WRN inhibitor inactive[11.6 µM] and FEN1 inh-2 inconclusive.
`COc1cc(/C=C2\SC(=O)N(CC(=O)Nc3ccc(C)cc3)C2=O)cc(Cl)c1OCC(=O)O` gave BLM helicase inh 10µM, WRN inhibitor 50.1µM, FEN1 inh-1 inconclusive, APE1 inh 5.32µM and FEN1 inh-2 67.5.
For COc1ccc(/C=N/Nc2cc(C)nc3ccc(Br)cc23)cc1 the results were BLM helicase inh inactive, WRN inhibitor inactive[11.6 µM], FEN1 inh-1 inconclusive, APE1 inh inactive and FEN1 inh-2 inconclusive.
N#C/C(=C\c1ccc([N+](=O)[O-])o1)C(=O)Nc1ccc(F)cc1 was read as BLM helicase inh inactive, WRN inhibitor inconclusive, FEN1 inh-1 inactive, RECQ1 helicase inactive, APE1 inh inactive and FEN1 inh-2 48.
CCOc1ccc(NS(=O)(=O)c2c(C)nc3sc(C)c(C)n3c2=O)cc1 was read as BLM helicase inh inactive and FEN1 inh-1 inactive.
COc1ccc(-c2cn3c(n2)sc2cc(C(=O)NCCCN4CCCCC4)ccc23)cc1 was read as BLM helicase inh inactive, FEN1 inh-1 inactive and FEN1 inh-2 67.
Screening CCCc1c(C)[nH]c2ccc(C(=O)O)cc2c1=S returned BLM helicase inh inactive, WRN inhibitor 25µM, FEN1 inh-1 45µM, RECQ1 helicase 14µM, APE1 inh 22µM and FEN1 inh-2 43.
For COc1ccc(N2CCc3c(C)nc4c(OC)cc(OC)cc4c32)cc1 the results were BLM helicase inh inactive, WRN inhibitor inactive[11.6 µM], FEN1 inh-1 40µM, RECQ1 helicase inactive, APE1 inh inactive and FEN1 inh-2 38.
For O=C(COc1cccc2ccccc12)N/N=C/c1ccccc1OCc1ccc(C(=O)O)cc1 the results were BLM helicase inh inconclusive, WRN inhibitor inactive[11.6 µM], FEN1 inh-1 inconclusive, RECQ1 helicase inactive, APE1 inh inactive and FEN1 inh-2 85.
CC(C)(C)NS(=O)(=O)c1cccc(-c2nnc(SCC(=O)Nc3ccc(C(=O)O)cc3)n2-c2ccc(F)cc2)c1 was read as APE1 inh inactive.
For COc1cccc(C(=O)N2CCc3cc(OC)c(OC)cc3C2COc2ccc3c(C)cc(=O)oc3c2)c1 (centres undefined) the results were BLM helicase inh inactive and FEN1 inh-1 inactive.
`COCCNC(=O)c1noc2c1CCc1cc(OC)ccc1-2` gave BLM helicase inh inactive, WRN inhibitor inactive, FEN1 inh-1 inactive, RECQ1 helicase inactive and APE1 inh inactive.
Screening COc1ccc(C(CCN2CCCCC2)c2c(OC)cc(OC)c3c(-c4ccccc4)cc(=O)oc23)cc1 (centres undefined) returned BLM helicase inh inactive, WRN inhibitor inactive, FEN1 inh-1 inactive, RECQ1 helicase inactive and APE1 inh inactive.

Screens: PubChem BioAssay, National Center for Advancing Translational Sciences (NCATS)
